Measured values: PubChem BioAssay AID488969 (Vanderbilt High Throughput Screening Facility, 2010)
Whole data set: some 110,000 compounds, median “z-score” near -0.1, cut for the highest 2% near 2. What follows is part of a selection rich in the highest values, with near analogues and random picks from the rest. Activity calls are given as the source filed them.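 The calls were made as follows: active = z-score in the third read window above 3 or below -3; inactive = the rest.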 Residues, ends and D or L forms follow the SMILES beside them. *: point of attachment. OBn = c1ccc(CO*)cc1

molecular target: Metabotropic glutamate receptor 8 (Rattus norvegicus) (UniProt P70579); experiment: rat mGluR8 modulators via GIRK flux, primary screen, cell-based, thallium flux, HTS (AID 488969); conditions: HEK293 rat mGluR8, GIRK (G protein-gated inwardly rectifying potassium channel) thallium flux, FluoZin2; at 10 µM; stronger effect = higher value; submaximal glutamate (EC20) added with thallium
Sequence (P70579 whole entry, looked up): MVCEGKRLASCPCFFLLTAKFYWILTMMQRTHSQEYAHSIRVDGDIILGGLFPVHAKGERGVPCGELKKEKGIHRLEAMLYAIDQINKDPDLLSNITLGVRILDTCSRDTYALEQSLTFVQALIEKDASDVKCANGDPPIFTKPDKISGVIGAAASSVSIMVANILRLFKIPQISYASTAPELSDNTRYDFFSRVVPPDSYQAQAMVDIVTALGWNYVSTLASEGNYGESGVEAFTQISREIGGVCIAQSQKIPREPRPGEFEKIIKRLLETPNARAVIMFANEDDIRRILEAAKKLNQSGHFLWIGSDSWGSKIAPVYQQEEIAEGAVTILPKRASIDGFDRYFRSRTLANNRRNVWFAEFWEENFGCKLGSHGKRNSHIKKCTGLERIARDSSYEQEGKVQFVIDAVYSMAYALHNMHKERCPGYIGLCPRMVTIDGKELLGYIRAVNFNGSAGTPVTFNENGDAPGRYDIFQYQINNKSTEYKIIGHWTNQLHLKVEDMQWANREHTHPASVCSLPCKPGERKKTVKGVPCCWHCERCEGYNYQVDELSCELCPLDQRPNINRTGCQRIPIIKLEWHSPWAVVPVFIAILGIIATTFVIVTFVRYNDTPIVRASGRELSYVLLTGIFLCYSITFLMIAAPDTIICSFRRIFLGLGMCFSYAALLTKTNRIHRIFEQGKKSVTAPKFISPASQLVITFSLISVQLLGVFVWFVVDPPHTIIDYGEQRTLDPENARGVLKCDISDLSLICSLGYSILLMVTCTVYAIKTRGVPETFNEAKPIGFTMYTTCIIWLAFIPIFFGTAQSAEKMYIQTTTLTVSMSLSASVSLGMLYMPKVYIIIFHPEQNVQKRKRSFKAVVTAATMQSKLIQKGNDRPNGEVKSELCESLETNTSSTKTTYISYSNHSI

Row | Structure (SMILES) | z-score
1 | CCOc1ccc(C(C)=O)cc1N1C(=O)C2C3C=CC(C3)C2C1=O (centres undefined) | -0.533
2 | CC(=O)Cc1nsc(NC(=O)c2cc(-c3ccc(Cl)c(Cl)c3)oc2C)n1 | -0.22
3 | COc1ccc2nc(NC3=NC(C(=O)Nc4ccc(C)cc4)CC(=O)N3)nc(C)c2c1 (centres undefined) | -0.114
4 | Nc1cc(=O)[nH]c(SCC(=O)Nc2cccc(Cl)c2)n1 | 0.151
5 | COc1ccc(C(=O)Nn2cnnc2)cc1 | -0.00169
6 | Cc1ccc(C)c(NC(=O)/C(C#N)=C/c2ccc(Sc3nncn3C)c([N+](=O)[O-])c2)c1 | -0.0512
7 | CCCOc1ccc(C(=O)NC(=S)Nc2nc(C)c(C(=O)N(C)C)s2)cc1 | 0.54
8 | O=C(NCc1cccs1)c1cc(-c2cccc(Cl)c2)on1 | -1.01
9 | O=C(c1ccccc1)c1ccc(OCC(O)CN2CCCCC2)cc1 (centres undefined) | 2.13
10 | OC1(c2cccc(F)c2)CCN(Cc2ccncc2)CC1 | -0.584
11 | CC(C)CNC(=S)NNC(=O)c1csc2c1CCC(C)C2 (centres undefined) | -1.59
12 | O=C(NC(=S)Nc1c(Cl)ccc2nsnc12)c1ccco1 | -0.429
13 | CCCCn1c(SCc2nc(N)nc(Nc3ccccc3C)n2)nc2ccccc2c1=O | 3.44 (active)
14 | O=C(NNS(=O)(=O)c1ccccc1F)c1cccc(S(=O)(=O)N2CCOCC2)c1 | 10.4 (active)
15 | COc1cccc(C2c3c(oc4ccccc4c3=O)C(=O)N2CCCN(C)C)c1OC (centres undefined) | -0.0845
16 | COC(CNC(=O)Cn1ncc2ccsc2c1=O)OC | -0.112
17 | O=c1[nH]cnc2scc(-c3ccccc3)c12 | 0.259
18 | CCCCn1c(=O)c(C(=O)c2ccccc2)nc2ccccc21 | -0.617
19 | C/C(=N/NC(=S)Nc1ccccc1)c1ccc2c(c1)OCO2 | 7.92 (active)
20 | CCN(CCO)c1ncnc2c1sc1nc(CC(C)C)c3c(c12)CC(C)(C)OC3 | -0.758
21 | Cn1c(=O)c2c(nc(CN3CCc4ccccc4C3)n2Cc2ccccc2)n(C)c1=O | -0.932
22 | CC(C)Cn1c(-c2csc3ccccc23)n[nH]c1=S | 0.509
23 | N#Cc1nc(Cc2ccccc2)oc1N1CCN(c2cccc(Cl)c2)CC1 | 0.287

Row | Structure (SMILES) | z-score
24 | CNC(=O)NC(=O)CSc1nc2ccccc2n1CCOC | -0.465
25 | C=CCn1c(=N)n(CC(=O)c2ccc(Br)s2)c2ccccc21 | -1.22
26 | CC(C)(C)c1ccc(OCc2ccc(C(=O)N/N=C3\CC4CC=CC34)cc2)cc1 (centres undefined) | -0.0236
27 | Cc1ccc(C(=O)CC(=O)COc2ccc(Cl)cc2C)cc1 | 5.45 (active)
28 | Cc1cc(C)cc(NC(=O)CSc2nc3ccncc3[nH]2)c1 | 2.24
29 | O=[N+]([O-])c1ccc(NC(=S)NCCc2ccccc2)cc1 | 2.91
30 | CCOC(=O)Cc1csc(NC(=S)NC(=O)c2cccc([N+](=O)[O-])c2)n1 | 0.802
31 | COc1ccc(OC)c(NC(=O)C2CC(=O)n3ncnc3N2)c1 (centres undefined) | -0.244
32 | O=C(Nc1ccc2oc(-c3ccncc3)nc2c1)c1c(F)c(F)c(F)c(F)c1F | 3.39 (active)
33 | CNC(=S)N1CCN(c2cccc(OC)c2)CC1 | 0.273
34 | COC(=O)c1sccc1NC(=O)CSc1ccccc1NS(=O)(=O)c1ccccc1Cl | 3.17 (active)
35 | CCN(CC)C(=O)C(=O)N/N=C/c1ccc(Br)cc1 | 0.0116
36 | O=C(Nc1cc(C(F)(F)F)ccc1N1CCOCC1)c1cccs1 | 1.15
37 | COc1ccccc1OCCNc1nc2c(c(=O)n(C)c(=O)n2C)n1C | 1.41
38 | CCOC(=O)N1CCN(C(=O)CSc2ncccn2)CC1 | 0.107
39 | Cc1ccc(NC(=S)NNc2ncc(C(F)(F)F)cc2Cl)cc1 | 2.19
40 | COc1ccc(NC(=O)CN2CCCCC2)cc1 | 0.473
41 | O=C(COc1ccccc1)Nc1nnc(-c2ccccc2)o1 | -0.421
42 | CC(C)c1ccc(OCC(=O)N(c2ccccn2)C2CCCCC2)cc1 | -0.397
43 | CCCNC(=O)C/C(C)=N/NC(=O)COc1ccc(C)cc1Br | -0.101
44 | COC(=O)C(O)(CC(=O)Nc1ccc(OC(F)(F)F)cc1)C(F)(F)F (centres undefined) | -0.408
45 | COc1cccc(NC(=S)N/N=C2\CC(C)(C)Oc3ccc(O)cc32)c1 | -0.0142
46 | FC(F)(F)c1cccc(NC(=S)NNC(=S)NCc2ccccc2)c1 | -0.388

Row | Structure (SMILES) | z-score
47 | CCOC(=O)c1nnn(CC(=O)Nc2ccccc2OC)c1C(=O)OCC | -0.326
48 | O=C(NCc1ccco1)C(Cc1ccccc1)NS(=O)(=O)c1cccc2nsnc12 (centres undefined) | -0.0409
49 | O=c1[nH]c2ccccc2c(=O)n1Cc1ccccc1 | 0.345
50 | O=S(=O)(c1ccccc1Cl)N1CCCC(c2nc(-c3cccnc3)no2)C1 (centres undefined) | 2.62
51 | COc1ccc(NC(=O)CCNC(=O)Cn2cnc3ccccc3c2=O)c(OC)c1 | -0.512
52 | CCCCNC(=O)Cn1nc([N+](=O)[O-])c([N+](=O)[O-])c1C | -0.27
53 | CN1CCN(C(=O)c2ccc3c(=O)n(Cc4ccco4)c(=S)[nH]c3c2)CC1 | 0.757
54 | Cc1onc(-c2c(Cl)cccc2Cl)c1C(=O)N1CCc2ccccc2C1 | 0.0144
55 | COC(=O)C1CCN(C(=O)CSc2ccccc2)CC1 | -0.196
56 | CC(=O)Nc1ccc(NC(=O)Cc2sc(C)nc2-c2ccc(C)cc2)cc1 | -0.345
57 | Cc1ccc(-c2nnn(CC(=O)N3CCCCC3)n2)c(-n2cnnn2)c1 | 3.32 (active)
58 | Cc1ccccc1N1C(=O)C(Oc2ccc(Cl)cc2)C1CNCCCOC(C)C (centres undefined) | 2.95
59 | O=C1c2oc3ccccc3c(=O)c2C(c2cccc(O)c2)N1c1ccccn1 (centres undefined) | -0.576
60 | Cc1noc(C)c1C(=O)N1CCc2ccccc2C1 | 1.98
61 | O=c1c2ccccc2[nH]c(=S)n1CCC1=CCCCC1 | 0.577
62 | CCC(C)C(N)C(=O)NC(CCC(=O)OCc1ccccc1)C(N)=O (centres undefined) (H-Ile-Glu(OBn)-NH2; configuration not given here) | 0.0296
63 | CCOC(=O)c1cc(-c2ccccc2)sc1NC(=O)C(C)OC(=O)c1cccnc1OCC (centres undefined) | 0.0703
64 | Cc1ccc(C(=O)COc2ccccc2-c2ccccc2)cc1 | -0.229
65 | Cc1cccnc1NC(=S)NC(=O)c1cccs1 | 0.0645
66 | CCOC(=O)C1=C(CC)Nc2ccccc2N=C1NC(=O)Nc1ccc(Cl)c(Cl)c1 | 5.4 (active)
67 | COc1ccc2c(CC(=O)NC3CCCc4ccccc43)coc2c1 (centres undefined) | -0.484
68 | CCOC(=O)C1=C(C)NC(=O)CC1c1ccccc1 (centres undefined) | 0.409
69 | COc1cccc(-c2nc(CS(=O)CC(=O)O)c(C)o2)c1 (centres undefined) | 0.0172
